This is one part of a sample in which hits are shown more often than they occur.
IMPase cell inh – cell-permeable inhibitors of inositol monophosphatase (IMPase). inhibition (IP1 accumulation), % at 46.1 µM. P97697. AID 901. 120,000 tested, under 10 active. CHO-M1 cells, IP1 accumulation, HTRF TR-FRET ratio; active means well fitted curve in the direction sought with a large enough effect in the signal ratio, not every such curve was filed as active; inconclusive means small, poorly fitted or top-dose-only effect, or a change in a side signal; inactive means no such curve, though single readings can be large or run the other way; the % refers to the signal ratio;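 further: cells stimulated with carbachol in lithium chloride buffer; plate controls were DMSO basal wells for no effect and reference inhibitor wells for full effect; higher means more IMPase inhibition seen as more IP1 and lower FRET ratio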
Target sequence (P97697 whole entry, looked up): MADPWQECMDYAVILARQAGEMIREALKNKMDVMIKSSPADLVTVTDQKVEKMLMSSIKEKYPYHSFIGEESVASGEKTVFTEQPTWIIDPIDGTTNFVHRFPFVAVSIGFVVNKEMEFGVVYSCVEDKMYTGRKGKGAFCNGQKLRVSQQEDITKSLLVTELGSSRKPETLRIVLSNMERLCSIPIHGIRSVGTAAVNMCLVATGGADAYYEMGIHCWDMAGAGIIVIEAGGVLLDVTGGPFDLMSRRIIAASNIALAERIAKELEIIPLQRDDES
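In this qHTS, compounds (final up to 46 uM) act on CHO-M1 cells that are then activated through the M1 receptor with carbachol, in pH 7.4 buffer containing 50 mM LiCl, for 30 min. IP1 accumulation is quantified by the IP-One immunoassay.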
LMNA splice mod – modulators of lamin A splicing. 200,000 tested, 0.01% active. HeLa LMNA splicing GFP/RFP minigene ratio, 48 h. Potency, µM (highest dose often 46.1 µM), without a hit: at the top dose ratio change, negative = inhibition, actives largely listed as inhibitors; active means well fitted inhibition curve with a large enough effect in the signal ratio, with a control signal flat, not every such curve was filed as active; inconclusive means small, poorly fitted or top-dose-only effect, or effect the other way, or a change in a side signal; the % refers to the signal ratio; further: potency means the concentration at half of the fitted maximal effect
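Read-out is the ratio of GFP to DsRed2 object intensity, acquired by 488 nm laser-scanning cytometry on HeLa lamin A-EGFP minigene reporter cells. Compound incubation 48 hrs at 37 °C in Opti-MEM with 2% FBS; DMSO 0.5% final.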
PNC inhibitor – blocks assembly of the perinucleolar compartment. PC3M PTB-GFP, PNC prevalence imaging, 16 h; hits give low values. activity change (PNC), negative = inhibition, % at 10 µM. 140,000 tested, 3.1% active. AID 2417;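 active means readout at or below -70, meaning at least 70% loss of cells showing the perinucleolar compartment, a nuclear body marking cancer cells; inconclusive means readout between -30 and a set limit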;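 further: plate controls were DMSO wells for no effect and camptothecin positive control wells for full effect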
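Read-out is percentage of cells bearing a perinucleolar compartment, from automated 20x imaging of fixed, Hoechst-stained PC3M PTB-GFP cells. Cells were seeded 4 h, then exposed 16 h to compound (23 nl of library stock) in duplicate plates.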
* = called active by the depositor; ? = inconclusive; · = no result shown; [ ] = remark or other dose. Unless noted, on the % scale 0 is the no-effect control and ±100 the full control effect.

SMILES | IMPase cell inh | LMNA splice mod | PNC inhibitor
CCCCNC(=O)Nc1ccccc1C(=O)NCc1ccco1 | -7 | 9% | -17
O=C(N/N=C/c1cccc(F)c1)c1c(O)c2c([nH]c1=O)CCCC2 | · | 2% | -114*
COc1ccccc1-c1cc(C(=O)N/N=C/C=C/c2ccccc2[N+](=O)[O-])c2ccccc2n1 | -2 | -22% | 0
O=C(OC(C(=O)NC1CCCC1)c1ccccc1F)c1ccco1 (stereo not given) | -4 | -6% | -139*
COCCCN1CN(Cc2ccccc2)CNC1=S | 0 | 1% | -92*
O=C(Nc1cccc(Oc2ccc3c(c2)C(=O)NC3=O)c1)c1ccco1 | 3[1.84 µM] | 1% | -92*
COc1ccc(N2CCN(C(=S)Nc3cccc(C)c3)CC2)cc1 | -7 | 1% | -5
CCOc1ccc(S(=O)(=O)NCC(c2cccs2)S(=O)(=O)c2ccc(C)cc2)cc1 (stereo not given) | · | -25%[46 µM] | ·
COC(=O)Cn1c(=NC(=O)CN2C(=O)CCC2=O)sc2cc(S(N)(=O)=O)ccc21 | · | 5% | -5
CC(C)c1nc2ccc(C(=O)Nc3ccccc3F)cc2o1 | · | 13%[46 µM] | ·
OCCN(Cc1ccccc1)Cc1ccc(Cl)cc1Cl | 3 | -1% | 76
Cc1ccc(-c2csc(=S)n2CC(=O)OCC(=O)NCc2ccc(F)cc2)cc1 | 17 | -6% | -19
CCn1c(SCC(=O)NCC(=O)Nc2ccc(F)cc2)nnc1-c1cccs1 | 3 | -4% | -86*
CCOc1cc(CNCCSc2nnnn2-c2ccccc2)ccc1OC | · | 7%[46 µM] | ·
CC1(C(=O)CSc2ncn[nH]2)CCC(=O)O1 (stereo not given) | 2 | 9% | -4
Cc1cn([C@H]2C[C@H](N=[N+]=[N-])[C@H](CO)O2)c(=O)[nH]c1=O | 1 | ? | ·
CCCCN(CCCNC(=O)C1CCN(S(=O)(=O)N2CCOCC2)CC1)Cc1ccccc1 | -2 | -2% | -2
O=C(c1ccc2c(c1)OCO2)N(c1ccc(Cl)cc1)C1C=CS(=O)(=O)C1 (stereo not given) | 1 | -6% | 13
O=c1c(S(=O)(=O)c2ccccc2)cn(Cc2ccc(F)cc2)c2cc(N3CCOCC3)c(F)cc12 | · | -12%[46 µM] | ·
CCCCNc1c(C(=O)OCC)c(C)nc2c1cnn2CC | 13 | ? | ·
CC(C)c1nn2c(=O)cc(COC(=O)COc3ccccc3F)nc2s1 | · | 6%[46 µM] | ·
COCCN(C(=O)COc1ccccc1)c1nnc(-c2cccnc2)s1 | -2 | -2% | -28
CCC(=O)Nc1c(C)cc(C)cc1Cl | -2 | 3% | ?
Brc1ccc(CN2CCc3nc(Nc4ccccc4)ncc3C2)s1 | · | -19%[46 µM] | ·
COc1ccc(CC2CCOC2=O)cc1 (stereo not given) | 3 | 4% | -127*
SMILES | IMPase cell inh | LMNA splice mod | PNC inhibitor
CCC(C)N(C)Cc1cccc(C2(O)CCN(S(=O)(=O)c3ccc(F)c(C)c3)CC2)c1 (stereo not given) | · | ? | -113*
COc1ccccc1-c1cc(C(=O)Nc2cc(C)nn2-c2ccccc2)no1 | 13 | ? | -129*
C=CCn1cnc2c(nnn2-c2ccc(Cl)cc2)c1=O | · | -2%[46 µM] | ·
CC(=O)NCCn1c(C)cc2ccccc21 | 2 | -3% | ?
CC(C)(C)n1ncc2c(=O)n(CC(=O)Nc3ccc4c(c3)OCO4)cnc21 | -4 | -1% | -15
Cc1ccc(C(=O)Oc2ccc(C(=O)COC(=O)c3cnccn3)cc2)cc1 | 10 | 4% | 72
NC(=O)CN1CCOCCOCCOCCOCCOCC1 | -2 | 11% | 20
Cc1nc2sccn2c(=O)c1S(=O)(=O)Nc1ccc(N2CCN(S(C)(=O)=O)CC2)cc1 | 13 | · | ·
C=CCNC(=S)Nc1cccc2ccccc12 | 5 | -6% | -96*
Cc1csc(=O)n1CC(=O)OCc1cccc2ccccc12 | 0 | 7% | -100*
COc1ccc(/C=C(\C#N)C(=O)NC2CCS(=O)(=O)C2)cc1OC (stereo not given) | 11 | ? | -119*
CC1=C(C(=O)Nc2ccccc2)C(c2ccc(Br)cc2)n2nc(CCCO)nc2N1 (stereo not given) | -1 | · | ·
COc1ccc(NS(=O)(=O)c2ccc(NC(=S)NC(=O)C(C)C)cc2)cc1 | -1 | ? | 36
O=C(c1cccc(Br)c1)c1conc1C(=O)c1ccco1 | · | 3% | -114*
CCOc1ccc(-n2c(Cc3cc(=O)[nH]c(=O)[nH]3)nnc2SCC(N)=O)cc1 | 1 | 16% | -84*
COc1ccc(CCNC(=O)Cc2cc(OC)c(OC)cc2Br)cc1OC | · | -20%[46 µM] | ·
Cc1csc(NC(=O)C2CCN(S(=O)(=O)c3ccc4c(c3)oc(=O)n4C)CC2)n1 | -3 | ? | -6
COc1ccc(/C=N/NC(=O)c2cc(-c3cccnc3)nc3ccccc23)c(OC)c1 | · | 0%[9.22 µM] | ·
Cc1nc(Nc2nc(CSc3nc4ccccc4[nH]3)cc(=O)[nH]2)nc2ccccc12 | · | ? | -97*
COc1cccc(NC(=O)N[C@@H](Cc2ccccc2)C(=O)O)c1 | ? | 9% | -19
COc1ccccc1OCC(=O)NCC1(N(C)C)CCCCC1 | · | -16%[46 µM] | ·
CN(c1ccccc1C(=O)Nc1ccc2c(c1)OCO2)S(C)(=O)=O | 4 | 1% | -100*
CCc1ccc2[nH]c(=O)c(CN(CCN3CCOCC3)C(=O)Nc3ccccc3F)cc2c1 | 9 | -8% | -86*
CCOc1ccc(C(C)(C)C)cc1S(=O)(=O)N1CCOCC1 | 9 | 8% | -97*
Cc1ccc(S(=O)(=O)/N=C2/C=C(C3C(=O)CC(C)(C)CC3=O)C(=O)c3ccccc32)cc1 | 10 | -9% | 27
SMILES | IMPase cell inh | LMNA splice mod | PNC inhibitor
COc1ccc(CNC(=O)C2Cc3cc(S(=O)(=O)N4CCCCCC4)ccc3N2C(C)=O)cc1 (stereo not given) | · | 14%[46 µM] | ·
CCOC(=O)C1CCN(S(=O)(=O)c2ccc(C(C)=O)cc2)CC1 | 1 | -4% | -100*
CCOc1ccc(N(CC(=O)Nc2ccc(C)c(C)c2)S(=O)(=O)c2c(C)noc2C)cc1 | -11 | ? | ?
COC(=O)Nc1ccc(Oc2ccccc2)cc1 | -1 | 5% | -93*
CCC(CC)NC(=O)CON=C1c2ccccc2-c2ccccc21 | 4 | 7% | -81*
COCCN1Cc2cccc(C(=O)Nc3c(C)cc(C)cc3C)c2C1=O | -1 | 7% | ?
COc1cc(/C=N/NC(=O)C(=O)/C=C2\NC3(CCCC3)Cc3ccccc32)ccc1O | 4 | ? | 17
Cc1ccc2nsnc2c1NC(=O)c1cccnc1Cl | · | 3% | 34
CCOC(=O)c1nn(-c2ccc(Cl)cc2)c2nnc(Cc3ccc(C)cc3)c(=O)n12 | · | 10% | -109*
CC(C)(C)n1nnnc1C(c1ccc2ncccc2c1)N1CCC(O)CC1 (stereo not given) | · | 21%[46 µM] | ·
Cc1cc(C(=O)N/N=C/c2ccc(C)o2)c2ccccc2n1 | · | ? | -94*
O=C1c2ccccc2C(=O)N1CCCc1nc(-c2ccccn2)no1 | 10 | -3% | -107*
Cc1nc(NC(=O)CSc2ccccc2N)sc1C | 4 | -18% | -25
Cc1cccnc1NC(=O)C1c2ccccc2Oc2ccccc21 | · | ? | 2
Cc1ccc(NC(=O)c2cnc(SCC(=O)N3CCCc4ccccc43)n(C)c2=O)cc1 | · | 22%[46 µM] | ·
Cc1cc(C(=O)NCc2cccc(Br)c2)c2c(C)nn(-c3ccccc3)c2n1 | · | 7%[46 µM] | ·
O=C(NCCc1c[nH]c2ccccc12)OCCSS(=O)(=O)O | · | 1%[46 µM] | ·
